Data on 27 compounds can be found in PMC4552634, “A New Set of Chemical Starting Points with Plasmodium falciparum Transmission-Blocking Potential for Antimalarial Drug Discovery” (PLoS ONE, 2015).

A word on the % Inhibition: it is the relative decrease from the control value, in per cent.

About 3,200 (25%) of roughly 13,000 compounds showed an effect of 50% or more. The list shows a part of the results.

The subject of this assay is P. falciparum stage V gametocytes. Set-up: BacTiter-Glo ATP luminescence viability of purified stage V gametocytes in 384-well plates, per cent inhibition versus DMSO. Particulars: 48 h, 5 µM; inhibitor.
Take `CCOc1cc(Cc2cnc(N)nc2N)cc(OCC)c1-n1cccc1` [TCMDC-137295]: the “% Inhibition” value turned out to be 0.7486%. Regarding `O=C(/C=C/c1ccc(Cl)c(Cl)c1)NCCCCCN1CCC(NC(=O)NC2CCCC2)CC1` [TCMDC-135699], the “% Inhibition” value is -68.94%. Under `Cc1cc(-c2cc(-c3ccc(OCCN(C)C)cc3)[nH]c2-c2ccc3c(c2)CCC3=NO)ccn1` [TCMDC-141302] stands 25.92%; under `COc1ccc(-c2nc(NCc3ccccc3)c3cc(OC)c(OC)cc3n2)cc1` [TCMDC-132018], 17.4%; under `CCCNCc1ccc(-c2ccc(CN(CCOC)C(=O)Cc3cccnc3)cc2)nc1` [TCMDC-141528], 108.8%. Under `O=C(c1ccc(Br)o1)N1N=C(c2cccs2)CC1c1ccc(Br)cc1` (stereo not drawn) [TCMDC-125623] stands 10.04%. Under `Cc1cccc2nc(-c3ccc(-c4cccc(CN5CCN(c6ccncc6)CC5)c4)s3)[nH]c12.O=C(O)C(F)(F)F` [TCMDC-132917] stands 20.85%; under `COc1ccc2sc(CNCCCNc3cc(=O)c4ccccc4[nH]3)c(Cl)c2c1` [TCMDC-140334], -8.727%; under `Cc1cccc2[nH]c(-c3ccc(-c4ccc(NC(=O)NCc5ccc(F)cc5)cc4)cc3)nc12` [TCMDC-133302], 17.3%. As to `Cc1cc(N[C@@H](Cc2ccccc2)C(=O)NCCc2ccccc2)nc(NCCc2ccccc2)n1` [TCMDC-134776], the “% Inhibition” value stood at 144.5%.

Turning to `Cc1noc(C)c1-c1ccc2c(Nc3ccccc3C(C)(C)C)c(C(=O)NCc3ccc(C(F)(F)F)cc3)cnc2c1.Cl` [TCMDC-136348], the “% Inhibition” value is given as -20.49%. As for `CC(C)Sc1nc2c(c(=O)n1CCc1ccccc1)C1(CCCCC1)Cc1ccccc1-2` [TCMDC-123894], the “% Inhibition” value is on record as -24.8%. Take `COc1ccc2nc(N3CCN(C(=O)OC(C)(C)C)CC3)nc(NCCCc3ccccc3)c2c1` [TCMDC-138361]: the “% Inhibition” value was 104.5%. On to `CC(C)(CNC(=O)/C=C/c1ccc(C(F)(F)F)cc1)CNc1cc(=O)c2ccccc2[nH]1` [TCMDC-139403], for which the “% Inhibition” value is reported as -57.07%. Under `NC1=NC(c2ccccc2)N(OCc2ccccc2)C(N)=N1` (stereo not drawn) [TCMDC-131586] stands -5.605%; under `Oc1cc(-c2nc(C3(CNCc4ccc(Cl)cc4)CCCCC3)[nH]c2-c2ccncc2)ccc1Cl` [TCMDC-141155], -6.27%. Take `CC(C)Cn1c(Sc2ccc(C#N)c([N+](=O)[O-])c2)nnc1-c1cccc(Cl)c1` [TCMDC-135580]: the “% Inhibition” value is reported as 40.84%. Under `COc1ccc(-c2cccc(NC(=O)c3cccc(C#N)c3)c2)cc1CN1CCCN(C)CC1` [TCMDC-132621] stands 35.38%.

For `Cc1cc(N[C@@H](Cc2ccccc2)C(=O)NCc2cccs2)nc(NCCc2ccccn2)n1` [TCMDC-134747], the “% Inhibition” value is reported as 121.6%.

Take `CCCCNc1nccc2ccc(-c3ccncc3)cc12` [TCMDC-136490]: the “% Inhibition” value came out at -10.89%. Under `COc1ccc(CCNCCCCCCNCCCc2ccc(Cl)cc2)cc1OC` [TCMDC-131280] stands 105.1%; under `Cc1cccc2[nH]c(-c3cccc(-c4cccc(NC(=O)c5ccoc5)c4)c3)nc12` [TCMDC-136846], 20.35%; under `O=C(Nc1ccc(Br)cc1)N1CCC(n2c(-c3ccccc3)nc3cccnc32)CC1` [TCMDC-124743], 60.37%. Under `CCCCCCN1CCC(NCc2cccc(C#N)c2)CC1` [TCMDC-141670] stands -17.05%; under `Cc1cccc2[nH]c(-c3cccc(-c4ccc(NC(=O)C5CCN(C)CC5)cc4)c3)nc12` [TCMDC-132189], 100.5%; under `Cc1ccc(NC(=O)c2cccc(N3CCN(c4ccncc4)CC3)c2)cc1F` [TCMDC-135124], -11.57%. Under `CC[C@H](C)CNC(=O)c1ccc(-c2cccc(CN3CCC(N4CCCC4)CC3)c2)nc1` [TCMDC-134222] stands 28.35%.
